This passage reports binding signal results from paper PMC7862700, “An all-to-all approach to the identification of sequence-specific readers for epigenetic DNA modifications on cytosine”.

Common to all, as to assay: DAPPL (digital affinity profiling via proximity ligation, sequencing); 10 mM Tris-HCl pH 7.5, 50 mM NaCl, 1 mM DTT, 4% glycerol, room temperature, 30 min; GST-TFs on glutathione beads, 16-mer random dsDNA library, 0.1% formaldehyde crosslink after washing; high values mean tight binding
Common to all, as to conditions: protein: recombinant; tags: N-terminal GST; dsDNA, one strand shown

Assay [1] addresses T1, FEV (Homo sapiens, UniProt Q99581 1-238).
T1 sequence: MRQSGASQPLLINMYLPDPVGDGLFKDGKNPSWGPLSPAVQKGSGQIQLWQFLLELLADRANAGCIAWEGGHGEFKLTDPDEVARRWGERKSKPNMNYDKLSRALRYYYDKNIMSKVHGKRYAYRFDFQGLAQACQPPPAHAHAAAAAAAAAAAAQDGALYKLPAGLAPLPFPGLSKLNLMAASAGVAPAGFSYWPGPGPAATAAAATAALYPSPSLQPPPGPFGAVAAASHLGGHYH
A digest of the protocol: (§1)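 Beads coated with glutathione captured GST-fused human transcription factors that had been expressed in yeast, and the factors were then given DNA barcodes and pooled with a tag-only sample. The pools were incubated with 200 nmole of a random double-stranded 16-mer DNA library in Tris/NaCl/DTT/glycerol buffer for 30 min at room temperature, washed, crosslinked with 0.1% formaldehyde and proximity-ligated with BsaI/T4 ligase at 37 °C for 1 h. PCR amplification and Illumina NextSeq500 sequencing came last. Binding signal is each hexamer's read frequency for a factor divided by its frequency for the tag-only sample.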

The target of assay [2] is ETV5 (Homo sapiens, UniProt P41161 1-510). A digest of the protocol: as §1
Assay [3] addresses T2, SPIC (Homo sapiens, UniProt Q8N5J4 1-248).
T2 sequence: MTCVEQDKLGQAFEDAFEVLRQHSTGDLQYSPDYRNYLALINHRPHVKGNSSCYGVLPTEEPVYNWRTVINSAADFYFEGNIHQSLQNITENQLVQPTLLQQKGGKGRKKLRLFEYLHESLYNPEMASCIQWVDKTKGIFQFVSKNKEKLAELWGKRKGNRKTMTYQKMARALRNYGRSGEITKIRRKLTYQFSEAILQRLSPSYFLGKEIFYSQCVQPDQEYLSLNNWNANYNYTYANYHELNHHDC
The method in brief: as §1

Assay [4] concerns the target ELF4 (Homo sapiens, UniProt Q99607 1-663). A digest of the protocol: as §1
The target of assay [5] is T3, ELK4 (Homo sapiens, UniProt P28324-2 1-405).
T3 sequence: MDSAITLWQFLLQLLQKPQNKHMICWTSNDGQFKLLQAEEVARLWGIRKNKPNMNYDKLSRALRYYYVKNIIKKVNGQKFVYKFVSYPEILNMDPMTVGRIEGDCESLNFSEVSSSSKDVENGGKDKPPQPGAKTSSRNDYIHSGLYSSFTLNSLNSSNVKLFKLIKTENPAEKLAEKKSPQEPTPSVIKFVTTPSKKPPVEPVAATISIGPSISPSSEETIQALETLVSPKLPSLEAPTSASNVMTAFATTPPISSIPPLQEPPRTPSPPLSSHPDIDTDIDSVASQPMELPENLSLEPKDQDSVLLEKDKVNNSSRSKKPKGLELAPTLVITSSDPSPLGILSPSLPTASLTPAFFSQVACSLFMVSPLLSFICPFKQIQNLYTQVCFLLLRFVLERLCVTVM
A digest of the protocol: as §1

In assay [6] the target is T4, ETV2 (Homo sapiens, UniProt O00321 1-342).
T4 sequence: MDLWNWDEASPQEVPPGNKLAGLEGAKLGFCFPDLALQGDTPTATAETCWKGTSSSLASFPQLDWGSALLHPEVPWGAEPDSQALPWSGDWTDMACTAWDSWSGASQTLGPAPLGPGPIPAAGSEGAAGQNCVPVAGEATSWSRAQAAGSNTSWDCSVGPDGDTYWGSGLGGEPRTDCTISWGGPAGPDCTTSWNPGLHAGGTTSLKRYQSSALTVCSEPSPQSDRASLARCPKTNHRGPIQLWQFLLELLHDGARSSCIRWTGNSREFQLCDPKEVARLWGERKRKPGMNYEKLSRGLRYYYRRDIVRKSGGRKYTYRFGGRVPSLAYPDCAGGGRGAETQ
The method in brief: as §1

The target in assay [7] is T5, ELF3 (Homo sapiens, UniProt P78545 1-371).
T5 sequence: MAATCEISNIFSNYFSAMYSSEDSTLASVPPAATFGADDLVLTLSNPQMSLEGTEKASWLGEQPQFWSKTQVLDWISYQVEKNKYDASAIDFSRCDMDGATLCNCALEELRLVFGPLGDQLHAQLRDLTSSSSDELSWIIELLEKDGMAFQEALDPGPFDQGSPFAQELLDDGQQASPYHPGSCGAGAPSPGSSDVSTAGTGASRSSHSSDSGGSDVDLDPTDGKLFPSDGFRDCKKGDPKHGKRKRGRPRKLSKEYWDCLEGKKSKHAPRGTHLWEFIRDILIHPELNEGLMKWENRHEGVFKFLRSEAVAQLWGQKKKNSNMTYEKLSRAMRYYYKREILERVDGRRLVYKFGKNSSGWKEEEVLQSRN
The method in brief: as §1

Assay [8] deals with ETV1 (Homo sapiens, UniProt P50549 1-477). The method in brief:
as §1

Sequence of ELF4 (Q99607 whole entry): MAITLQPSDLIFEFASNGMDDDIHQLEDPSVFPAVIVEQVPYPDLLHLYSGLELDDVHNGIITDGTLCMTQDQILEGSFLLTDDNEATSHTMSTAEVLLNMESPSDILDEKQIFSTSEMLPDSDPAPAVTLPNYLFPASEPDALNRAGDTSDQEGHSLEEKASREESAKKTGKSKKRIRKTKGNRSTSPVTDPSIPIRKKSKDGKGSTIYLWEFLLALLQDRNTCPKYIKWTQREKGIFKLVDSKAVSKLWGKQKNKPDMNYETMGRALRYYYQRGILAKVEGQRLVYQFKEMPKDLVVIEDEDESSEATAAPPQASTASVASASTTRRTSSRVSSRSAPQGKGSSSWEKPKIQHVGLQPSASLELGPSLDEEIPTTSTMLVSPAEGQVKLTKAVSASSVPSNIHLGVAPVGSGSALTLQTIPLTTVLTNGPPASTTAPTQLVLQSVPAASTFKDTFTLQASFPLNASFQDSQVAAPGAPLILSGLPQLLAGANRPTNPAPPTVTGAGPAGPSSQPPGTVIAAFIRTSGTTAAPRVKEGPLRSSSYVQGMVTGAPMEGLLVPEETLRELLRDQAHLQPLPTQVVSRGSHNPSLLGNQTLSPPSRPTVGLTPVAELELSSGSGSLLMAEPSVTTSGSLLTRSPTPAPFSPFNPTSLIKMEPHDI
Sequence of ETV1 (P50549 whole entry): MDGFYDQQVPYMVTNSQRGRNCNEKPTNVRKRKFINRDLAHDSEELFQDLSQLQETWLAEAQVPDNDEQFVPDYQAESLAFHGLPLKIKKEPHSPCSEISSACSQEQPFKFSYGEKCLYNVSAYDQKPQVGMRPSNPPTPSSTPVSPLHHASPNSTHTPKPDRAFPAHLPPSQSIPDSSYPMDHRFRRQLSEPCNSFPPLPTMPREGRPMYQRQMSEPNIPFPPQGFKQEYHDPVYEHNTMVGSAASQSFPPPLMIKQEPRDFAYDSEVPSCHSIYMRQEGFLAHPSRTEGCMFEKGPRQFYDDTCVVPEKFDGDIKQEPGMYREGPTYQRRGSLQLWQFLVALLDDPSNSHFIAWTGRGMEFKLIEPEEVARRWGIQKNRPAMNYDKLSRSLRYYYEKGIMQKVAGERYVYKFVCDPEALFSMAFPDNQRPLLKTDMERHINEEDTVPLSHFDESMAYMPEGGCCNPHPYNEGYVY
Sequence of ETV5 (P41161 whole entry): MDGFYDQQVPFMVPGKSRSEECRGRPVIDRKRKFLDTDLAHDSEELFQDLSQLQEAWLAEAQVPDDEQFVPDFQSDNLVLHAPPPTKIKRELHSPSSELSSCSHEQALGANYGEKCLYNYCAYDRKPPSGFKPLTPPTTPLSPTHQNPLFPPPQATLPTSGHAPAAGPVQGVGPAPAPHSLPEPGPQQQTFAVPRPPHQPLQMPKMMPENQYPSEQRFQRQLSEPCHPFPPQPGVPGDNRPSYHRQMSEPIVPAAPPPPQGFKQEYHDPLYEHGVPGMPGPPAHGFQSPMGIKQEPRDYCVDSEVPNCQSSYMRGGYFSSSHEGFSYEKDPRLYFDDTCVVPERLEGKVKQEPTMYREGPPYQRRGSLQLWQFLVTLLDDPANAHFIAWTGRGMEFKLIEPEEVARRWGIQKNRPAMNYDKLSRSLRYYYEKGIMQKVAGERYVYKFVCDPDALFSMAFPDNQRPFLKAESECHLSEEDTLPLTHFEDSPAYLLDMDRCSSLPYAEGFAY

Consider GTATGC, for which the binding signal was 1.15 fold enrichment (6-mer frequency, TF over GST control) in assay [1]; 1.17 fold enrichment (6-mer frequency, TF over GST control) in assay [2]; 1.14 fold enrichment (6-mer frequency, TF over GST control) in assay [3]; 1.16 fold enrichment (6-mer frequency, TF over GST control) in assay [4]; 1.23 fold enrichment (6-mer frequency, TF over GST control) in assay [5]; 1.25 fold enrichment (6-mer frequency, TF over GST control) in assay [6]. For the same sequence, the binding signal in assay [7] is 1.1 fold enrichment (6-mer frequency, TF over GST control); in assay [8], 1.12 fold enrichment (6-mer frequency, TF over GST control).
Take GTCACT: the binding signal was 1.18 fold enrichment (6-mer frequency, TF over GST control) in assay [1]; 1.14 fold enrichment (6-mer frequency, TF over GST control) in assay [2]; 1.01 fold enrichment (6-mer frequency, TF over GST control) in assay [3]; 1.09 fold enrichment (6-mer frequency, TF over GST control) in assay [4]; 1.07 fold enrichment (6-mer frequency, TF over GST control) in assay [5]; 1.14 fold enrichment (6-mer frequency, TF over GST control) in assay [6]. Moreover, the binding signal in assay [7] is 1.26 fold enrichment (6-mer frequency, TF over GST control).
For TGGTGT, the binding signal is 1.14 fold enrichment (6-mer frequency, TF over GST control) in assay [1]; 1.26 fold enrichment (6-mer frequency, TF over GST control) in assay [2]; 1.09 fold enrichment (6-mer frequency, TF over GST control) in assay [3]; 1.34 fold enrichment (6-mer frequency, TF over GST control) in assay [4]; 1.31 fold enrichment (6-mer frequency, TF over GST control) in assay [5]; 1.45 fold enrichment (6-mer frequency, TF over GST control) in assay [6]. For the same sequence, the binding signal in assay [7] is 1.25 fold enrichment (6-mer frequency, TF over GST control); in assay [8], 1.2 fold enrichment (6-mer frequency, TF over GST control).
GCTGTT: the binding signal in assay [1] was 1.16 fold enrichment (6-mer frequency, TF over GST control); in assay [2] it was 1.07 fold enrichment (6-mer frequency, TF over GST control); in assay [3], 1.25 fold enrichment (6-mer frequency, TF over GST control); in assay [4], 1.18 fold enrichment (6-mer frequency, TF over GST control); in assay [5] it was 1.24 fold enrichment (6-mer frequency, TF over GST control); in assay [6], 1.1 fold enrichment (6-mer frequency, TF over GST control). Also, the binding signal is 1.17 fold enrichment (6-mer frequency, TF over GST control) in assay [7] and 1.21 fold enrichment (6-mer frequency, TF over GST control) in assay [8].
TGTGTT: the binding signal in assay [1] was 1.06 fold enrichment (6-mer frequency, TF over GST control); in assay [2], 1.06 fold enrichment (6-mer frequency, TF over GST control); in assay [3], 1.02 fold enrichment (6-mer frequency, TF over GST control); in assay [4] it was 1.16 fold enrichment (6-mer frequency, TF over GST control); in assay [5], 1.07 fold enrichment (6-mer frequency, TF over GST control); in assay [6], 1.19 fold enrichment (6-mer frequency, TF over GST control). The binding signal in assay [7] is 1.08 fold enrichment (6-mer frequency, TF over GST control).
As for CCACCC, the binding signal in assay [1] is 1.17 fold enrichment (6-mer frequency, TF over GST control); in assay [2], 1.25 fold enrichment (6-mer frequency, TF over GST control); in assay [3], 1.21 fold enrichment (6-mer frequency, TF over GST control); in assay [4], 1.32 fold enrichment (6-mer frequency, TF over GST control); in assay [5], 1.38 fold enrichment (6-mer frequency, TF over GST control); in assay [6], 1.3 fold enrichment (6-mer frequency, TF over GST control). In addition, the binding signal in assay [7] was 1.37 fold enrichment (6-mer frequency, TF over GST control); in assay [8], 1.16 fold enrichment (6-mer frequency, TF over GST control).
On to ATGTGT, for which the binding signal in assay [1] was 1.02 fold enrichment (6-mer frequency, TF over GST control); in assay [2], 1.16 fold enrichment (6-mer frequency, TF over GST control); in assay [3] it was 1.17 fold enrichment (6-mer frequency, TF over GST control); in assay [4], 1.08 fold enrichment (6-mer frequency, TF over GST control); in assay [5], 1.05 fold enrichment (6-mer frequency, TF over GST control); in assay [6] it was 1.11 fold enrichment (6-mer frequency, TF over GST control). Further, in assay [8], the binding signal was 1.18 fold enrichment (6-mer frequency, TF over GST control).
As to ACACTC, the binding signal in assay [1] is 1.12 fold enrichment (6-mer frequency, TF over GST control); in assay [2], 1.04 fold enrichment (6-mer frequency, TF over GST control); in assay [3], 1.01 fold enrichment (6-mer frequency, TF over GST control); in assay [4], 1.14 fold enrichment (6-mer frequency, TF over GST control); in assay [5], 1.19 fold enrichment (6-mer frequency, TF over GST control); in assay [6], 1.11 fold enrichment (6-mer frequency, TF over GST control). Also, in assay [8], the binding signal is 1.07 fold enrichment (6-mer frequency, TF over GST control).
On to TGGTCC, for which the binding signal in assay [1] was 1.12 fold enrichment (6-mer frequency, TF over GST control); in assay [2], 1.23 fold enrichment (6-mer frequency, TF over GST control); in assay [3], 1.32 fold enrichment (6-mer frequency, TF over GST control); in assay [4], 1.22 fold enrichment (6-mer frequency, TF over GST control); in assay [5], 1.29 fold enrichment (6-mer frequency, TF over GST control); in assay [6] it was 1.23 fold enrichment (6-mer frequency, TF over GST control). For the same sequence, the binding signal in assay [8] is 1.2 fold enrichment (6-mer frequency, TF over GST control).
